Screens (PubChem BioAssay)
ARNT TACC3 PPI = disruptors of ARNT/TACC3 protein interaction, primary screen, biochemical, AlphaScreen, single concentration; Transforming acidic coiled-coil-containing protein 3 (Homo sapiens), Q9Y6A5; AlphaScreen His-ARNT PAS-B/GST-TACC3 binding, luminescence; TACC3 fragment carries E629A point mutation; inhibition, % at 9.99 µM; hit rate 0.66% among 390,000; AID 623870, 2012;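 active = mean inhibition of replicates at least 50% and at least half of replicates each reaching 50%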;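 note: 0% = complete ARNT plus TACC3 wells and 100% = ARNT alone without TACC3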
ALR H2O2 inh = inhibitors of human ALR sulfhydryl oxidase, primary screen, biochemical, H2O2 detection, HRP-luminol luminescence, single point; FAD-linked sulfhydryl oxidase ALR (Homo sapiens), P55789; purified ALR, DTT oxidation; inhibition, % (test concentration not listed); hit rate 3.8% among 290,000; AID 485317, 2010;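 active = mean replicate inhibition above about 79%, with every replicate also reaching it, limit read from the data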
PDI inh = inhibitors of human PDI, primary screen, biochemical, turbidity, single point, plate reader; Protein disulfide-isomerase (Homo sapiens), P07237; PDI insulin aggregation turbidity, A650, 90 min; inhibition, % at 10 µM; hit rate 0.052% among 350,000; AID 588391, 2011;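 active = mean inhibition across replicates of 30% or more, whatever share of single replicates reach that level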
Target sequence (P07237 whole entry, looked up): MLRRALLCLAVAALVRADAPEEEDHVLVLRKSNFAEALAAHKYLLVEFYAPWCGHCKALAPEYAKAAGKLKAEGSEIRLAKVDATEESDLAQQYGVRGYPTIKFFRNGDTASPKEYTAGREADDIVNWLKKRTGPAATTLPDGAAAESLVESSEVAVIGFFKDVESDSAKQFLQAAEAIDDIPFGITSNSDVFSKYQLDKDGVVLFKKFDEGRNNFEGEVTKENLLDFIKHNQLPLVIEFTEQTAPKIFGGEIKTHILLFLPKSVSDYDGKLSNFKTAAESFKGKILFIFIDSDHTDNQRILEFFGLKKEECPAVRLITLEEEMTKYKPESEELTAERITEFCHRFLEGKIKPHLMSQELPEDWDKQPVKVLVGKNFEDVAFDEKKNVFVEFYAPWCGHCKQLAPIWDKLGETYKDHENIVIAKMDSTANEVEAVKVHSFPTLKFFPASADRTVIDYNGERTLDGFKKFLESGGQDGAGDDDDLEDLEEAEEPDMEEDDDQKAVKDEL
ERp5 inh = inhibitors of ERp5-driven insulin aggregation, primary screen, biochemical, turbidity, absorbance 650 nm, single point; 90 min; inhibition, % at 9.99 µM; hit rate 0.05% among 350,000; AID 651711, 2012;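 active = mean replicate inhibition above about 25%, with every replicate also reaching it, limit read from the data, passing the limit was not always enough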
PglD DTNB = C. jejuni PglD acetyltransferase inhibitors, primary screen, biochemical, DTNB colorimetric, single point; UDP-N-acetylbacillosamine N-acetyltransferase PglD (Campylobacter jejuni); purified PglD enzyme, DTNB colorimetric CoA detection; inhibition, % at 12.5 µM; hit rate 0.098% among 360,000; in the data active = inhibition above about 16%, passing the limit was not always enough
CendR NRP1 mod = modulators of CendR peptide binding to NRP-1, primary screen, biochemical, fluorescence polarization, uHTS. FAM-RPARPAR peptide binding to NRP-1. inhibition, % at 25 µM. hit rate 0.85% among 360,000. AID 602438, 2012;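 active = inhibition or corrected inhibition above about 18%, plus a signal ratio from 0.5 to 1.5, limit read from the data, passing the limit was not always enough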
Numbers without * were called inactive; . = not tested or not shown. The sample as a whole holds a higher share of hits than the screen did.

SMILES	ARNT TACC3 PPI	ALR H2O2 inh	PDI inh	ERp5 inh	PglD DTNB	CendR NRP1 mod
CO[C@@H](CN(C)C(=O)C1CCOCC1)[C@@H](C)CN(C(=O)Nc1ccc(F)cc1)[C@@H](C)CO	-0.7	.	.	-3.2	8.0	.
CCNc1nc(NC(C)C)nc(N(C)C#N)n1	-1.7	-6.8	-0.6	-2.3	-0.9	14.3
COc1ccc(N2CCN(c3n[nH]c(N)n3)CC2)cc1	2.4	98.4*	-3.9	2.7	.	1.6
Cc1ccc(S(=O)(=O)N[C@@H]2CC[C@@H](CCn3cc(C4CCCC4)nn3)O[C@@H]2CO)cc1	-3.2	.	.	-3.2	1.3	.
O=C(C1CCCN1S(=O)(=O)c1cccc2cccnc12)N1CCN(c2ccccc2)CC1 (stereo unspecified)	26.3	87.6*	-3.5	-3.1	1.3	2.4
Nc1nnc(N2CCc3ccccc32)s1	.	98.7*	.	0.6	-1.2	6.9
COc1ccc(NC(=O)Cn2nnc(C(N)=O)c2N)c(OC)c1	-10.6	-17.8	0.8	-6.2	0.9	32.8*
CCC(=O)c1ccc(OCC(O)CN2CCN(c3ccc(F)cc3)CC2)cc1 (stereo unspecified)	-1.7	0.7	-5.9	.	-0.3	-3.6
COc1ccccc1NC(=O)N(C)C[C@H]1OCc2ccccc2-c2ccccc2C(=O)N([C@H](C)CO)C[C@H]1C	.	.	.	-0.4	.	.
CCC(=O)N1[C@@H]2c3cccc(=O)n3C[C@@H]2[C@@H](CO)[C@@H]1C(=O)NC1CCCC1	.	.	.	0.3	.	.
Cc1c(C(=O)Oc2ccc(Cl)cc2)n(C)oc1=O	-1.5	.	-0.7	2.0	.	12.1
CN(C)c1ccc(C=Nc2ccccc2)cc1	-2.4	-5.0	3.2	.	-0.4	6.8
C[C@H](O)C#Cc1cnc2c(c1)C(=O)N([C@@H](C)CO)C[C@@H](C)[C@H](CN(C)C(=O)CC1CC1)O2	-3.5	.	.	3.0	0.5	.
O=C(c1ccoc1)N1CCCC(Nc2ccc(F)c(F)c2)C1 (stereo unspecified)	9.2	59.4	4.2	3.5	2.1	-1.5
CCN(C[C@H]1N[C@@](CC)(C(=O)OC)[C@H]2C(=O)N(Cc3ccccc3)C(=O)[C@@H]12)S(=O)(=O)c1ccc(OC)cc1	-2.5	3.0	-2.4	3.6	4.6	2.9
Cc1ccc(OC(=O)COc2ccccc2C)cc1	.	-7.7	0.5	-0.2	.	-8.2
CO[C@H]1CN(C)C(=O)c2cc(NC(=O)CC(F)(F)F)ccc2OC[C@H](C)N(C(=O)C2CC2)C[C@@H]1C	.	.	.	42.3*	.	.
COc1ccc(C(=O)Oc2ccc(=O)n(-c3ccccc3)n2)cc1	23.1	97.5*	-0.9	.	-2.7	-12.3
C[C@H]1CN([C@@H](C)CO)S(=O)(=O)c2ccc(-c3cncnc3)cc2O[C@@H]1CN(C)C(=O)Cc1ccccc1	0.1	.	.	-2.1	3.3	.
Cc1ccc(SC[C@H](C)CN2CC[C@H](C)CCC2=O)cc1	-9.7	-2.0	6.0	-4.3	-1.5	4.9
COc1cc(/C=N\NC(=O)c2ccc(Cn3cc(Br)c([N+](=O)[O-])n3)o2)cc(OC)c1O	-3.0	99.8*	0.1	.	1.7	-4.2
Cc1nn2c(NCCCN(C)C)c3c(nc2c1-c1ccccc1)CCCC3	0.6	97.1*	-6.4	1.7	.	-0.2
COc1ccc(-c2nc(CS(=O)CC(=O)NCCC3=CCCCC3)c(C)o2)cc1 (stereo unspecified)	-28.5	99.2*	.	-0.8	6.3	-10.6
CN1CCN(c2cc(N3CCN(C(=O)c4ccco4)CC3)c3c4c(onc24)-c2ccccc2C3=O)CC1	39.8	2.7	-2.7	.	-1.1	135.7
COc1ccc(CN2C(=O)CCC2(C)c2nnnn2-c2c(C)cccc2C)cc1 (stereo unspecified)	.	.	.	6.2	.	23.3*
CC(=O)NCCC(=O)Nc1sc2c(c1-c1nc3ccccc3[nH]1)CCCC2	1.1	98.2*	-10.3	.	.	11.9
O=C(CSc1nc2ccccc2s1)NC1CCCC1	-1.7	99.3*	6.3	1.0	.	-10.1
